A short description of assay [1]: Viability qHTS for spleen associated tyrosine kinase inhibitor (SYKi) naive MV4-11 cells (AID 1963823). Also: nearly all actives have a fitted effect of over 40% in size. Summed up:
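Viability of MV4-11 AML cells lacking prior SYK inhibitor exposure is scored by CellTiter-Glo luminescence following 72 hr compound incubation at 37 C, 5% CO2, seeded at 500 cells per well.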

A short description of assay [2]: Viability qHTS for spleen associated tyrosine kinase inhibitor (SYKi) drug resistant MV4-11 cells (AID 1963824). Also: nearly all actives have a fitted effect of over 35% in size. Put shortly:
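SYK inhibitor-resistant MV4-11 AML cells, 500 per well, added to predispensed compounds and incubated 72 hr at 37 C, 5% CO2. Viability measured by CellTiter-Glo luminescence after 10 min at room temperature.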

Experimental findings from PubChem BioAssay (NCATS) are described below.

Each structure is given as a SMILES string. Records with an inconclusive call do not appear. A number with no mark means an inactive call. Activity calls are given as the source filed them. Calls follow the shape of the dose curve; as a rule, active = well fitted cell-killing curve with a large enough effect; inconclusive = small, poorly fitted or top-dose-only effect, or effect the other way; inactive = no such curve, though single readings can be large or run the other way.
Potency is read from the fitted curve at half-maximal effect.

`O=C(NN1CCCCC1)c1nn(-c2ccc(Cl)cc2Cl)c(-c2ccc(C#Cc3ccc(C(F)(F)F)cc3)s2)c1CNS(=O)(=O)N1CCCC1`: the Potency entry in assay [1] and in assay [2] was “inactive” throughout.

Turning to `Cc1nc(Nc2ccc(F)cc2)nc(N2CCc3ccccc3C2C)c1C` (configuration not stated), the results for the Potency in assay [1] and in assay [2] were 20.6 µM (active) and 14.6 µM (active), respectively.

For the molecule `CC1=C[C@H](O)[C@H]2C(C)(C)CCC[C@]2(C)[C@@]1(O)CO`, the Potency entry in assay [1] is “inactive”. The Potency in assay [2] was 4.11 µM (active).

For the molecule `COc1ccc2c(c1)OC[C@]1(O)c3cc4c(cc3O[C@H]21)OCO4`, the Potency entry in assay [1] and in assay [2] was “inactive” each time.

With `C[C@@H](OC(=O)/C=C/c1ccc(O)cc1)C1=C[C@]2(C=C[C@@H]3C(C(=O)O)=CO[C@@H](O[C@@H]4O[C@H](CO[C@@H]5O[C@H](CO)[C@@H](O)[C@H](O)[C@H]5O)[C@@H](O)[C@H](O)[C@H]4O)[C@@H]32)OC1=O`, the Potency entry in assay [1] and in assay [2] was “inactive” each time.

In the case of `c1cc(CN2CCCCC2)cc(OCCCNc2nc3ccccc3s2)c1`, the Potency was 15 µM (active) in assay [1] and 21.1 µM (active) in assay [2].

Consider `C[C@H](NC(=O)C(C)(C)Oc1ccc(C(F)(F)F)cn1)[C@@H](Cc1ccc(Cl)cc1)c1cccc(C#N)c1`, for which the Potency was 13 µM (active) in assay [1] and 9.2 µM (active) in assay [2].

`CCC(C)(OC(C)=O)C(=O)O[C@H]1[C@H](OC(C)=O)[C@]2(CO)[C@H](O)[C@H](O)[C@]3(C)C(=CCC4[C@@]5(C)CC[C@H](O[C@@H]6O[C@H](C(=O)O)[C@@H](O)[C@H](O[C@@H]7OC[C@H](O)[C@H](O[C@@H]8OC[C@H](O)[C@H](O)[C@H]8O)[C@H]7O)[C@H]6O[C@@H]6O[C@H](CO)[C@@H](O)[C@H](O)[C@H]6O)C(C)(C)C5CC[C@]43C)[C@@H]2CC1(C)C` (some centres not stated): the figures for the Potency in assay [1] and in assay [2] were 2.75 µM (active) and 2.45 µM (active), respectively.

As to `CC(=O)c1c(OCCN2CCCCC2)c(OCCC(C)c2ccc(F)cc2)c2oc(C)nc2c1C` (configuration not stated), the figures for the Potency in assay [1] and in assay [2] were 10.3 µM (active) and 7.31 µM (active), respectively.

For the molecule `O=C(O)Cc1cn(C2OCC(O)C(O)C2O[C@@H]2O[C@H](CO)[C@@H](O)[C@H](O)[C@H]2O)c2ccccc12` (some centres not stated), the Potency entry in assay [1] and in assay [2] was “inactive” in each case.

For the molecule `Cc1ccc(NS(=O)(=O)c2cccc(C#N)c2)c2[nH]cc(C#N)c12`, the Potency in assay [1] was 0.166 µM (active); in assay [2], 0.235 µM (active).

For `COc1ccc(Cl)c(Nc2ncnc3cc(OCC4CCN(C)CC4)c(OC)cc23)c1`, the results for the Potency in assay [1] and in assay [2] were 5.25 µM (active) and 5.17 µM (active), respectively.

As to `CC1CC(O)CC(C)(C)C1(O)CCO` (configuration not stated), the Potency result in assay [1] and in assay [2] was “inactive” each time.

For `CC(=O)CCC1=C(C)C(O[C@@H]2O[C@H](CO)[C@@H](O)[C@H](O)[C@H]2O)C(O)CC1(C)C` (some centres not stated), the Potency result in assay [1] and in assay [2] was “inactive” throughout.

Consider `C=C1[C@@H](C2=CC(=O)OC2)CC[C@@]2(O)[C@@H]1CC1[C@H]2CC[C@@H]2C[C@@H](O[C@H]3O[C@@H](C)[C@@H](O[C@@H]4O[C@H](CO[C@@H]5O[C@H](CO)[C@@H](O)[C@H](O)[C@H]5O)[C@@H](O)[C@H](O)[C@H]4O)[C@H](OC)[C@H]3O)CC[C@]12C` (some centres not stated), for which the Potency in assay [1] was 2.19 µM (active); in assay [2] it was 1.55 µM (active).

Turning to `C[C@@H]1CC[C@]2(C(=O)O[C@@H]3O[C@H](CO[C@@H]4O[C@H](CO)[C@@H](O)[C@H](O)[C@H]4O)[C@@H](O)[C@H](O)[C@H]3O)CC[C@]3(C)C(=CCC4[C@@]5(C)CC[C@H](O)[C@](C)(C(=O)O)C5CC[C@]43C)[C@@H]2[C@]1(C)O` (some centres not stated), the viability (% of control) in assay [1] is 70.3% [at 9.25 µM]. The viability, % of control in assay [2] was 98.7% [at 9.25 µM].

Take `O=C1NC(Cc2ccccc2)C(=O)N2CCCC12` (configuration not stated): the Potency result in assay [1] and in assay [2] was “inactive” in each case.

As for `CCCCOc1ccc(CC/C=C2\SC(=O)N(CCN)C2=O)cc1`, the Potency in assay [1] is 5.17 µM (active); in assay [2], 2.91 µM (active).

Consider `COc1cc(/C=C/C(=O)OC2CC(OC(C)=O)C(OC(C)=O)C3C2CCC2C(=O)OC(c4ccoc4)CC23C)ccc1O[C@@H]1O[C@H](CO)[C@@H](O)[C@H](O)[C@H]1O` (some centres not stated), for which the Potency result in assay [1] and in assay [2] was “inactive” throughout.

Consider `C=C1C(=O)O[C@@H]2[C@H]1CC(=O)[C@H](C)[C@@](O)(C(=O)/C=C/C)[C@H]2OC(=O)C(C)CC` (some centres not stated), for which the Potency is 0.36 µM (active) in assay [1] and 0.508 µM (active) in assay [2].

For `C[C@@H]1O[C@@H](O[C@H]2[C@H](OC(C#N)c3ccc(O)cc3)O[C@H](CO)[C@@H](O)[C@@H]2O)[C@H](O)[C@H](O)[C@H]1O` (some centres not stated), the Potency result in assay [1] and in assay [2] was “inactive” in each case.

With `CC12CCC3c4ccc(OC5OC(C(=O)O)C(O)C(O)C5O)cc4CCC3C1CCC2O` (configuration not stated), the Potency result in assay [1] and in assay [2] was “inactive” each time.

In the case of `CC1(C)CC[C@]2(C(=O)OC3OC(CO)C(O)C(O)C3O)CC[C@]3(C)C(=CCC4[C@@]5(C)CC[C@H](OC6OC(C(=O)O)C(O)C(O)C6O)C(CO)(CO)C5CC[C@]43C)[C@@H]2C1` (some centres not stated), the Potency in assay [1] is 0.693 µM (active); in assay [2] it was 0.438 µM (active).

Regarding `CC1C2=CC(=O)OC2(O)CC2C1C(OC(=O)c1ccccc1)C(OC(=O)c1ccccc1)C1(O)C2(C)CCC(O)C1(C)C(=O)O` (configuration not stated), the Potency entry in assay [1] and in assay [2] was “inactive” each time.

In the case of `CO/N=C(/C(=O)N[C@@H]1C(=O)N2C(C(=O)O)=C(CSC(=O)c3ccco3)CS[C@H]12)c1csc(N)n1`, the Potency result in assay [1] and in assay [2] was “inactive” in each case.

Consider `CC1(C)CC[C@]2(C(=O)O)CC[C@]3(C)C(=CCC4[C@@]5(C)CC[C@H](O[C@@H]6O[C@H](CO)[C@@H](O)[C@H](O)[C@H]6O[C@@H]6O[C@H](CO)[C@@H](O)[C@H](O)[C@H]6O)[C@@](C)(CO)C5CC[C@]43C)[C@@H]2C1` (some centres not stated), for which the Potency entry in assay [1] and in assay [2] was “inactive” each time.
